Compound activity (PubChem)
Many of the other results were omitted from the sample, so hits are more common in it than they were.
NOMO-1 viab: NOMO-1 AML cell viability reduction, primary screen, STK33 inhibitor project, CellTiter-Glo luminescence. NOMO-1 AML viability, 72 h. inhibition, % (concentration not given with the values). 37,000 tested, 7.5% active. AID 2330, 2010; in the data active means inhibition above about 80%; inconclusive means no clear call, values can overlap the other calls
U2OS ROS induce: ROS inducers in U2OS cancer cells, primary screen, cell-based, H2DCF-DA fluorescence | U2OS ROS induction | ROS induction (% of piperlongumine), % at 10 µM | AID 624156, 2012 | 46,000 tested, 2% active; in the data active means ROS induction above about 79%, passing the limit was not always enough; inconclusive means no clear call, values can overlap the other calls
PD-1 reversal: activators reversing PD-1 mediated T-cell inhibition, primary screen, luminescence, primary human CD4 T cells, PD-L1 beads; CellTiter-Glo 96 h; 29,000 tested, under 10 active; activation, % (no concentration beside the values); call rule not given here
Numbers stand for hits; 0 = inactive; ? = inconclusive; - = not tested or not shown.

SMILES	NOMO-1 viab	U2OS ROS induce	PD-1 reversal
O=C1O[C@H](c2ccccc2)[C@H](c2ccccc2)N2[C@H]1[C@@H](C(=O)N1CCCCCCC1)[C@]1(C(=O)Nc3ccc(C#CC4=CCCCC4)cc31)[C@H]2c1ccc(OCCO)cc1	-	100	-
C[C@@H]1CN([C@H](C)CO)C(=O)Cc2cc(NC(=O)C3CCCCC3)ccc2O[C@@H]1CN(C)Cc1ccc2c(c1)OCO2	0	141.2	0
Cc1ccc(SCC(=O)N[C@@H]2C[C@H]3CC[C@@H]2C3)cc1	-	0	-
CN1N=C2c3ccccc3CCC2C1c1ccc(C#N)cc1 (centres undefined)	-	0	-
CC1=CC(C)(C)N(S(=O)(=O)c2ccc(C)cc2)c2ccccc21	111	0	0
C[C@@H]1CN([C@@H](C)CO)C(=O)c2cccc(NC(=O)Nc3ccc(C(F)(F)F)cc3)c2O[C@@H]1CN(C)C(=O)Nc1ccc2c(c1)OCO2	0	0	0
O=C(Nc1ccc(S(=O)(=O)N2CCCC2)cc1)c1ccc(COc2ccc3c(c2)CCC3)cc1	-	87	-
CCOc1ccccc1-n1c(N)c(C#N)c(N)c(C#N)c1=S	-	0	-
Nc1nc(C2COc3ccccc3O2)ncc1S(=O)(=O)c1ccccc1 (centres undefined)	-	0	-
COc1ccc(S(=O)(=O)NCC23CC4CC(CC(C4)C2)C3)cc1	-	0	-
CCc1ccc(-c2nc(C(N)=O)c3[nH]c(=O)n(-c4ccccc4)c3n2)cc1	-	0	-
O=C(NCCOc1ccccc1-c1ccccc1)c1cccc2ccccc12	-	0	-
C[C@H]1CN([C@@H](C)CO)C(=O)c2cccc(NC(=O)c3nc4ccccc4s3)c2O[C@H]1CN(C)Cc1ccc(Cl)c(Cl)c1	96.3	0	0
C=CCNC(=O)[C@H]1[C@@H]2C(=O)O[C@@H](c3ccccc3)[C@@H](c3ccccc3)N2[C@@H](c2ccc(OCCO)cc2)[C@]12C(=O)N(C(=O)OCCOC)c1ccc(C#CC3=CCCCC3)cc12	-	122	-
C[C@@H]1CN([C@H](C)CO)C(=O)c2cccc(NC(=O)Nc3ccc(C(F)(F)F)cc3)c2O[C@@H]1CN(C)Cc1ccc(-c2ccccc2)cc1	?	0	0
Cc1ccc(S(=O)(=O)Nc2ccc3c(c2)CC(=O)N([C@H](C)CO)C[C@@H](C)[C@H](CN(C)Cc2ccccc2)O3)cc1	0	0	0
COc1ccccc1OCc1nc(-c2ccccc2)cs1	0	0	0
C[C@@H]1CN([C@@H](C)CO)C(=O)c2cc(NC(=O)Nc3ccccc3)ccc2O[C@H]1CN(C)Cc1ccc(-c2ccccc2)cc1	111.8	0	0
C[C@@H]1CCCCO[C@H](CN(C)Cc2ccc(C(F)(F)F)cc2)[C@@H](C)CN([C@H](C)CO)C(=O)c2cc(NC(=O)NC3CCCCC3)ccc2O1	93.5	0	0
C[C@H](CO)N1C[C@H](C)[C@@H](CN(C)Cc2ccc(C(=O)Nc3ccccc3N)cc2)Oc2c(NC(=O)Nc3ccccc3)cccc2C1=O	127	0	0
N#CC(C#N)=C(Nc1ccccc1Cl)SCc1cccc(F)c1	87	0	0
Cc1cccc(CCNC(=O)CCc2nnc3n(Cc4ccccc4)c(=O)c4ccccc4n23)c1	-	0	-
C[C@@H]1CN([C@@H](C)CO)C(=O)c2cccc(NC(=O)Nc3ccc(C(F)(F)F)cc3)c2O[C@H]1CN(C)C(=O)Nc1ccc(C(F)(F)F)cc1	105	0	-
CC(=O)N1Cc2ccccc2C[C@]2(N=C(c3ccc(OCCCO)cc3)O[C@@H]2c2ccccc2)C1=O	-	0	-
Cc1cc(=O)nc2c3ccccc3n(C(C)C(=O)Nc3c(F)c(F)cc(F)c3F)n12 (centres undefined)	-	0	-
SMILES	NOMO-1 viab	U2OS ROS induce	PD-1 reversal
C[C@H]1CN([C@@H](C)CO)C(=O)c2cc(NC(=O)C3CC3)ccc2O[C@@H]1CN(C)Cc1ccc(-c2ccccc2)cc1	0	0	0
C[C@@H]1CN([C@H](C)CO)C(=O)c2cc(NC(=O)Cc3ccccc3)ccc2O[C@@H]1CN(C)Cc1ccc(C(=O)Nc2ccccc2N)cc1	105	0	0
O=C(NCCc1ccsc1)c1cnn2ccccc12	-	0	-
Cc1nn(Cc2cccc3ccccc23)c(C)c1NC(=O)C1CC1c1ccccc1 (centres undefined)	-	0	-
COc1ccc(-c2cc(-c3cccs3)nc(SC(C(=O)O)c3ccccc3)c2C#N)cc1 (centres undefined)	92	149	0
CSC1=NN(C)c2cnn(C)c(=O)c2S1	-	0	-
C[C@@H]1CN([C@H](C)CO)C(=O)c2cccc(NC(=O)Nc3ccc(C(F)(F)F)cc3)c2O[C@@H]1CN(C)CC1CC1	0	0	0
C[C@H](CO)N1C[C@H](C)[C@@H](CN(C)CC2CCCCC2)Oc2ccc(NC(=O)Nc3ccc(C(F)(F)F)cc3)cc2C1=O	127	0	0
CC(C)NC(=O)N(C)C[C@@H]1Oc2c(NC(=O)Nc3ccc(C(F)(F)F)cc3)cccc2C(=O)N([C@@H](C)CO)C[C@H]1C	0	0	-
COCCOC(=O)N1C(=O)[C@@]2(c3ccccc31)[C@H](C(N)=O)[C@H]1C(=O)O[C@H](c3ccccc3)[C@H](c3ccccc3)N1[C@@H]2c1ccccc1OCCO	-	0	-
C[C@@H]1CN([C@H](C)CO)C(=O)c2cc(NC(=O)Nc3cccc4ccccc34)ccc2O[C@@H]1CN(C)Cc1ccc(Oc2ccccc2)cc1	89.1	0	-
C[C@@H]1CN([C@H](C)CO)C(=O)c2cccc(NC(=O)c3nc4ccccc4s3)c2O[C@H]1CN(C)Cc1ccc(C(=O)Nc2ccccc2N)cc1	120	150	0
CC(=O)N(Cc1ccccc1)c1ccccn1	-	0	-
COCCOC(=O)N1C(=O)[C@@]2(c3cc(C#CCCO)ccc31)[C@H](c1ccccc1OCCO)N1[C@H](c3ccccc3)[C@H](c3ccccc3)OC(=O)[C@H]1[C@@H]2C(=O)NC[C@H](O)c1ccccc1	-	0	-
CCCOC(=O)c1ccc(NC(=O)c2ccc(C)c(Br)c2)cc1	-	0	-
CCc1ccc(NC(=O)c2cc3c(=O)oc4ccccc4c3s2)cc1	-	0	-
C[C@@H]1CN([C@H](C)CO)C(=O)Cc2cc(NS(=O)(=O)c3ccccc3)ccc2O[C@H]1CN(C)Cc1ccccc1	0	0	-
COc1cccc(C(Nc2cc(C)ccn2)c2ccc3ccc(C)nc3c2O)c1 (centres undefined)	97	0	0
O=C(CSc1nc(SCC(=O)c2ccccc2)c2ccccc2n1)c1ccccc1	0	0	0
N#Cc1c(-c2ccco2)cc(-c2ccccc2)nc1SCCN1C(=O)c2ccccc2C1=O	-	0	-
C[C@H](CO)N1C[C@H](C)[C@@H](CN(C)Cc2ccc(Cl)c(Cl)c2)Oc2ccc(NC(=O)Nc3ccc(F)cc3)cc2C1=O	0	0	0
CCC(C)c1ccc(NC(=O)c2cc3ccccc3o2)cc1 (centres undefined)	-	0	-
Oc1cc(O)cc(/C=C/c2ccc(O)c(O)c2)c1	113	0	-
C/C=C(\C)C(=O)OC1C(OC(=O)/C=C(/C)CC(=O)O)C2(CO)C(O)CC3(C)C(=CCC4C5(C)CCC(OC6OC(C(=O)O)C(O)C(OC7OC(C)C(O)C(OC8OC(CO)C(O)C(O)C8O)C7O)C6O)C(C)(C)C5CCC43C)C2CC1(C)C (centres undefined)	122	0	0
COc1ccc(NC(=O)c2ccc(-c3ccc(-c4noc(C)n4)cc3C)cc2)cc1OCCN(C)C	115.4	0	-
CCn1cc(SCC(=O)N2N=C(c3cccs3)CC2c2ccc(C)cc2)c2ccccc21 (centres undefined)	-	0	-
C[C@H]1CN([C@@H](C)CO)C(=O)c2cccc(NC(=O)Nc3ccccc3)c2O[C@@H]1CN(C)Cc1ccc(C(=O)Nc2ccccc2N)cc1	127	144	0
